Our source for the outcome and AC50 values is PubChem BioAssay (EPA / NIEHS).

The source made the active and inactive calls. Rule for the calls: active = hit-call score of the fitted dose curve at least 0.9, where 1 is the maximum; inactive = score below 0.9.

The test is described as follows: APR_HepG2_P-H2AX_1hr: Apredica 1-hour HepG2 Assay for H2AX Phosphorylation (AID 2282673). To be noted: high-content imaging, actives raise or lower the signal. The method, then: APR_HepG2_1hr is a cell-based, multiplexed-readout assay that uses HepG2, a human liver cell line, with measurements taken at 1 hour after chemical dosing in a 384-well plate.APR_HepG2_P-H2AX_1hr is one of 10 assay component(s) measured or calculated from the APR_HepG2_1hr assay. It is designed to make measurements of dna content, a form of viability reporter, as detected with fluorescence intensity signals by HCS Fluorescent Imaging technology.Data from the assay component APR_HepG2_P-H2AX_1hr was analyzed into 1 assay endpoint. This assay endpoint, APR_HepG2_P-H2AX_1hr, was analyzed with bidirectional fitting relative to DMSO as the negative control and baseline of activity. Using a type of viability reporter, measures of protein for gain or loss-of-signal activity can be used to understand the signaling at the pathway-level as they relate to the gene . Furthermore, this assay endpoint can be referred to as a primary readout, because this assay has produced multiple assay endpoints where this one serves a signaling function. To generalize the intended target to other relatable targets, this assay endpoint is annotated to the dna binding intended target family, where the subfamily is cellular response to DNA damage stimulus.
Cells were treated with dimethyl sulfoxide (DMSO) as a solvent control at a final concentration of 0.5% v/v or with compounds in DMSO with a resulting final DMSO concentration of 0.5% v/v. Compound treatment was done at concentrations of 0.39, 0.78, 1.56, 3.12, 6.24, 12.5, 25, 50, 100, and 200 uM in duplicate on each plate. Cells were treated with compounds for 1, 24, or 72 hr. Carbonyl […] m-chloro-phenylhydrazone (CCCP) and taxol were used as positive controls for mitochondrial function and cytoskeletal stability, respectively; DMSO served as the negative control for this experiment. Cells were fixed by the direct addition of 50 uL formaldehyde in Hank's Balanced Salt Solution (HBSS) to a final concentration of 3.7%. After incubation in the fixation medium for 30 min at room temperature (293-298 K), cells were rinsed twice with HBSS and treated with cell permeabilization buffer (16 uL of 0.5% Triton X-100) for 10 min at room temperature (293-298 K) before labeling. For mitochondrial membrane potential and mitochondrial measurements, pre-fixed cells were incubated with 50 uL of MitoTracker Red CMXRos (Invitrogen) at a concentration of 250 nM for 30 min before fixation. In the remaining cases, post-fixed cells were labeled by incubation with a multiplexed mixture of primary antibodies in HBSS for 60 min at room temperature (293-298 K) to detect immunoreactivity of c-Jun (1:500), phospho-histone H3 (1:100), phospho-histone H2A.x (1:200), p53 (1:400), alpha-tubulin (1:200) and Hoechst 33342 (2 ug/mL). Cells were labeled for multiplexed imaging on two separate plates: a) Hoechst 33342, MitoTracker Red, phospho-histone H3, and alpha-tubulin, and b) Hoechst 33342, phospho-histone H2A.x, and c-Jun. A final rinse with HBSS (50 uL) was performed before analysis. The primary and secondary antibodies for the proteins were phospho-histone H3 (rabbit anti-phospho-histone H3 and FITC-donkey anti-rabbit IgG), phospho-histone H2A.x (mouse anti-phospho-histone H2A.x and FITC-donkey anti-mouse IgG), c-Jun (rabbit anti-phospho-c-Jun and Cy3-donkey anti-rabbit IgG), p53 (sheep anti-p53 and Cy5-donkey anti-sheep IgG), alpha-tubulin (mouse anti-alpha-tubulin and Cy5-donkey anti-mouse IgG). These antibodies are available as the CellCiphr HepG2 assay kit (Millipore).Digital images of each well were captured using a Cellomics ArrayScan VTI (Thermo Scientific Cellomics) (0.8 NA objective, 0.63x optical coupler, and XF-93 filter set) at 20x magnification. The images were acquired using the autofocus feature of the ArrayScan instrument, which entails the following steps. First, the camera focuses on channel 1 (Hoechst 33342), where nuclei are identified. Second, a Z offset of 1 um is used for capturing mitochondria (MitoTracker Red). […]
On to `CCCCSP(=O)(SCCCC)SCCCC`, for which the result was inactive.
Still for that read-out and setting: the value for `O=C(O)c1cc(Oc2ccc(C(F)(F)F)cc2Cl)ccc1[N+](=O)[O-]` was “inactive”; that for `N#CSCSC#N` was “inactive”; that for `CSc1nc(NC(C)C)nc(NC(C)C)n1` was “inactive”.
The same measure, in the same setting: the value for `C#CCC1=C(C)C(OC(=O)C2C(C=C(C)C)C2(C)C)CC1=O` (stereo not given) was “inactive”.
Turning to `CNC(=O)Oc1cccc2c1OC(C)(C)O2`, the molecule was called inactive.
Still for that read-out and setting: to `CCOP(=O)(SC(C)CC)N1CCSC1=O` (stereo not given) belongs “inactive”.
As for `CNC(=O)ON=C(SC)C(=O)N(C)C`, the molecule was classed as inactive.
As to `CC(COc1ccc(Oc2ccccc2)cc1)Oc1ccccn1` (stereo not given), the call was inactive.
Same read-out and setting: the value for `CCCOc1nn(C(=O)NS(=O)(=O)c2ccccc2C(=O)OC)c(=O)n1C` was “inactive”; that for `COP(=O)(OC)C(O)C(Cl)(Cl)Cl` (stereo not given) was “inactive”.
Still for that read-out and setting: to `CNc1cnn(-c2cccc(C(F)(F)F)c2)c(=O)c1Cl` belongs “inactive”; to `CC(C)[C@H](C(=O)O[C@H](C#N)c1cccc(Oc2ccccc2)c1)c1ccc(Cl)cc1`, “inactive”.
Turning to `CCC(CC)Nc1c([N+](=O)[O-])cc(C)c(C)c1[N+](=O)[O-]`, the molecule was classed as inactive.
Regarding `CCCCOC(=O)[C@@H](C)Oc1ccc(Oc2ccc(C#N)cc2F)cc1`, the outcome was inactive.
On the same count and under the same terms, to `COP(=O)(NC(C)=O)SC` (stereo not given) belongs “inactive”.
The same measure, in the same setting: the value for `CC1=NNC(=O)N(/N=C/c2cccnc2)C1` was “inactive”.
Still for that read-out and setting: the value for `CC(C)N(C(=O)SCC(Cl)=C(Cl)Cl)C(C)C` was “inactive”.
For `Cc1cc(C2CC2)nc(Nc2ccccc2)n1`, the molecule was classed as inactive.
Still for that read-out and setting: to `COP(=O)(OC)SCn1c(=O)oc2cc(Cl)cnc21` belongs “inactive”.
The same measure, in the same setting: the value for `CN(C)C(=O)Nc1cccc(C(F)(F)F)c1` was “inactive”; that for `CSc1nnc(C(C)(C)C)c(=O)n1N` was “inactive”.
Consider `O=[N+]([O-])c1cc(C(F)(F)F)c(Cl)c([N+](=O)[O-])c1Nc1ncc(C(F)(F)F)cc1Cl`, for which the concentration at half-maximal activity (AC50) was 21.6 µM (active).
As to `CCCSP(=O)(OCC)SCCC`, the molecule was called inactive.
Same read-out and setting: the value for `CCOP(=S)(OCC)OC(Cl)C(Cl)(Cl)Cl` (stereo not given) was “inactive”; that for `C#CC(C)(C)NC(=O)c1cc(Cl)cc(Cl)c1` was “inactive”; that for `CCNc1nc(Cl)nc(NC(C)(C)C#N)n1` was “inactive”.
Still for that read-out and setting: to `CCOP(=S)(OCC)Oc1ccc([N+](=O)[O-])cc1` belongs “inactive”; to `CCOP(=S)(OCC)Oc1ccc2c(C)c(Cl)c(=O)oc2c1`, “inactive”; to `Cc1nn(-c2cc(NS(C)(=O)=O)c(Cl)cc2Cl)c(=O)n1C(F)F`, “inactive”.
The same measure, in the same setting: the value for `CC(=NC#N)N(C)Cc1ccc(Cl)nc1` was “inactive”.
Turning to `CCc1cccc(CC)c1N(COC)C(=O)CCl`, the outcome was inactive.
On the same count and under the same terms, the value for `Nc1nc(N)nc(NC2CC2)n1` was “inactive”.
With `CC1(C(=O)Nc2ccc(O)c(Cl)c2Cl)CCCCC1`, the outcome was inactive.
On the same count and under the same terms, the value for `CC(Oc1cccc(Cl)c1)C(=O)O` (stereo not given) was “inactive”; that for `CCc1cnc(C2=NC(C)(C(C)C)C(=O)N2)c(C(=O)O)c1` (stereo not given) was “inactive”.
Still for that read-out and setting: to `C[N+]1(C)CCCCC1` belongs “inactive”; to `CSC1=N[C@@](C)(c2ccccc2)C(=O)N1Nc1ccccc1`, “inactive”.
Consider `S=C1NCCN1`, for which the molecule was classed as inactive.
On the same count and under the same terms, the value for `O=c1ccc(=O)[nH][nH]1` was “inactive”.
